The list is not random: actives were taken first. Their share in the collection is about 3.6%.
Peg3 prom inh: reduces Peg3 promoter-driven luciferase expression in HeLa; inhibition, % at 20 µM; HeLa PEG-Prom luciferase reporter, luminescence, overnight; AID 588405; 1.7% of 360,000 active;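 active = inhibition of at least 50% at 20 µM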
Mdm2-MdmX inh: inhibitors of human Mdm2/MdmX interaction. SaOS-2 split-luciferase Mdm2/MdmX complementation, luminescence. inhibition, % at 8 µM. 3% of 330,000 active. AID 485346;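 active = inhibition of at least 50% at 8 µM in the primary screen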
Target sequence (O15151 whole entry, looked up): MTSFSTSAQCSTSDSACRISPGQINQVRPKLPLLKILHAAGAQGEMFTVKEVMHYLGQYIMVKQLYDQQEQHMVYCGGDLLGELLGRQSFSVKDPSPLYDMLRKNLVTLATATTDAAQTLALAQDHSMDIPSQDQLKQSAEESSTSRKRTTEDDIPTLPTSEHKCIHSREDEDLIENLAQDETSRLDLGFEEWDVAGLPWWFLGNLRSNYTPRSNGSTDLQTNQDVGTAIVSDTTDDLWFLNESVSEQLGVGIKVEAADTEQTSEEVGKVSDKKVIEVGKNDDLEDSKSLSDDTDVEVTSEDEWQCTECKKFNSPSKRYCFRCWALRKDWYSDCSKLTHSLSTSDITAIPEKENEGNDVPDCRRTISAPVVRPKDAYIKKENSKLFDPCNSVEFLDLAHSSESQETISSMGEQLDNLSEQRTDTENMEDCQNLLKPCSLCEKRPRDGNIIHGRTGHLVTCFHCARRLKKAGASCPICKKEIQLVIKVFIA
Target sequence (Q00987 whole entry, looked up): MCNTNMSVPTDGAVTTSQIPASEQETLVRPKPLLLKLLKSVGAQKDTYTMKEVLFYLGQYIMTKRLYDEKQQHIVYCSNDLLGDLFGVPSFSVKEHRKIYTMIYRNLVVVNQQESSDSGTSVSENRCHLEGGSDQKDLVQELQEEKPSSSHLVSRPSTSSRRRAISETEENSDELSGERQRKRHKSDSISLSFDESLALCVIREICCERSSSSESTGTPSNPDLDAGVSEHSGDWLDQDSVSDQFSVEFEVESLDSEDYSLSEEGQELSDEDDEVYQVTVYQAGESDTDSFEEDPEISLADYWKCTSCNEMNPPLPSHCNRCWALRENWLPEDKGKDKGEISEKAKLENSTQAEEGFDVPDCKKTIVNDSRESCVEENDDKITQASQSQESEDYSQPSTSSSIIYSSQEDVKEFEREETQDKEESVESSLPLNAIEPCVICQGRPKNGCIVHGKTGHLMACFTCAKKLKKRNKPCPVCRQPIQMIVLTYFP
LGR2 antag: blocks bursicon-induced cAMP signaling via Drosophila LGR2 | HEK293 LGR2, CRE-luciferase, bursicon-stimulated, 4 h | inhibition, % at 9.99 µM | 0.35% of 380,000 active;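 active = drop in luminescence signal, shown as inhibition above about 50% in the replicate tests, limit read from the data, passing the limit was not always enough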;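 also: agonist challenge used bursicon conditioned medium at about half maximal strength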
HSP90 inh: inhibitors of HSP90 luciferase refolding in rabbit reticulocyte lysate. inhibition, % at 5.6 µM. luciferase refolding luminescence, 3 h. 0.91% of 290,000 active. AID 1789;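 active = inhibition above the screen-wide mean plus 3 SD, computed separately per campaign, cut at about 16% in these data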;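 also: 0% = DMSO wells and 100% = 60 µM geldanamycin wells; inhibitors lower the luminescence because luciferase stays unfolded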
CF NFkB inh: inhibitors of cystic fibrosis induced NF-kB; KKLEB NF-kB-GFP reporter, PAF-induced, GFP fluorescence overnight; inhibition, % at 5 µM; 0.86% of 360,000 active;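 active = at least 50% inhibition at 5 µM, scaled per plate between neutral and stimulator controls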;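 also: PAF is a Pseudomonas aeruginosa culture filtrate used as stimulus; plate controls were PAF-stimulated DMSO wells for no effect and unstimulated DMSO wells for full effect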
KKLEB tox: counter-screen for CF NF-kB inhibitors: cytotoxicity. activity change (cytotoxicity), % at 5 µM. KKLEB CF airway cells viability, ATPlite luminescence, overnight; active compounds read low; cells stimulated with P. aeruginosa culture filtrate. 0.36% of 360,000 active;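 active = corrected activity change at or below -50% at 5 µM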
HSP90 inh confirm: HSP90 inhibition, confirmation assay; shares compounds with HSP90 inh; rabbit reticulocyte lysate, luciferase refolding luminescence, 3 h; inhibition, % at 5.9 µM; 64% of 2,300 active; AID 1846; in the data active = inhibition above about 18%;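 also: 0% = vehicle wells and 100% = reference inhibitor wells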
FLuc counter: counter-screen for HSP90 inhibitors: inhibitors of firefly luciferase; shares compounds with HSP90 inh; purified native firefly luciferase, luminescence; inhibition, % at 5.9 µM; 48% of 2,300 active; AID 1847;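 active = inhibition above the mean inhibition of all tested sample wells plus 3 SD, cut at about 10% in these data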;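 also: 0% = DMSO with luciferase and 100% = wells lacking luciferase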
An asterisk follows results filed as active; / = no result shown.

SMILES | Peg3 prom inh | Mdm2-MdmX inh | LGR2 antag | HSP90 inh | CF NFkB inh | KKLEB tox | HSP90 inh confirm | FLuc counter
Cc1cccc(-c2cc3nc(C)c(C)c(NCCCn4ccnc4)n3n2)c1 | -59 | 9 | -16 | 19* | 11 | -14 | 2 | -5
CCN(CCNC(=O)C1CCN(S(=O)(=O)c2c(C)noc2C)CC1)c1ccccc1 | 3 | 12 | -3 | -2 | -13 | 5 | / | /
Cc1c(NC(=O)c2cc(-c3ccccc3)nc3ccccc23)c(=O)n(-c2ccccc2)n1C | 42 | 20 | 10 | / | 10 | -14 | / | /
COc1ccc(C(=O)/C=C/c2ccc(OC)c(COc3ccc(F)cc3)c2)cc1 | 15 | 35 | -14 | 24* | 7 | -10 | 21* | -12
CN1/C(=C/c2cccc[n+]2C)Sc2ccccc21 | 38 | 40 | 9 | -5 | -100 | -3 | / | /
Oc1c(C=NCc2ccncc2)sc2ccccc12 | / | 1 | / | 21* | / | / | -2 | -23
CCc1ccc2oc(-c3cccc(N)c3)nc2c1 | -76 | -111 | / | 18* | -3 | -17 | 60* | 58*
CC(C)(C)NC(=S)NCc1ccncc1 | 11 | -6 | -7 | 23* | 29 | 0 | -2 | -4
COc1cc(C=O)ccc1OCCCOc1ccccc1C(=O)O | 28 | -26 | / | 74* | 3 | 6 | 76* | 34*
COc1ccc2c3c(n(C)c2c1)[C@H](CO)N(C(=O)CN1CCOCC1)CC31CN(C(=O)C2CC2)C1 | / | / | -2 | / | / | / | / | /
CN(C)c1ccc(-c2nc3ccccc3c(=O)[nH]2)cc1 | 40 | -2 | 66* | 34* | -8 | -27 | 68* | 53*
CCc1nnc(N/N=C/c2cccs2)n1N | 7 | 17 | 2 | 66* | -8 | 6 | -1 | -5
Cc1nc(C)c(-c2csc(Nc3ccccn3)n2)s1 | -161 | -85 | -24 | 4 | 8 | 6 | / | /
CN(C)S(=O)(=O)c1ccc(NC(=O)c2ccncc2)cc1 | 2 | -18 | / | 42* | -10 | 14 | -4 | -8
CN(C)C(=O)N1CCN(S(=O)(=O)c2ccc3ccccc3c2)CC1 | 11 | 2 | -6 | -1 | -16 | 6 | / | /
C[C@H](CO)N1C[C@H](C)[C@@H](CN(C)C(=O)Nc2ccccc2)OCCCC[C@H](C)Oc2ccc(NS(=O)(=O)c3cn(C)cn3)cc2C1=O | / | / | -2 | / | / | / | / | /
CCOC(=O)C1=C(C)N=c2s/c(=C\c3cccc(OCC(=O)O)c3)c(=O)n2C1c1ccccc1OC (configuration not stated) | 11 | 6 | -4 | 3 | 19 | 23 | / | /
C[C@H]1CN([C@@H](C)CO)C(=O)Cc2cc(NC(=O)Nc3ccc(F)cc3)ccc2O[C@H]1CN(C)C(=O)Nc1ccc2c(c1)OCO2 | / | / | 0 | / | / | / | / | /
O=c1oc(Nc2cccc(F)c2)nc2ccccc12 | -128 | -19 | / | 18* | -2 | 7 | 2 | -14
C[C@@H](NC(=O)[C@H]1N[C@H]2c3ccc(-c4cncnc4)c(=O)n3C[C@H]2[C@@H]1CO)c1ccccc1 | / | / | -12 | / | / | / | / | /
CCOC(=O)Cc1csc(NC(=S)NC(=O)c2ccc(C)cc2)n1 | 47 | 16 | -6 | 36* | 13 | -33 | 40* | -14
O=C(C[C@H]1CC[C@@H]2[C@H](COC[C@@H](O)CN2C(=O)Nc2ccccc2)O1)NCc1ccccc1F | / | / | -5 | / | / | / | / | /
Cc1c(NC(=S)NC(=O)c2cc3ccccc3o2)cccc1C(=O)O | -134 | 7 | -100 | 21* | -6 | 16 | 20* | -16
CC(=O)c1sc2c(c1OC(=O)c1ccc(Cl)cc1)c(=O)n(-c1ccccc1)c(=S)n2-c1ccccc1 | 39 | / | -5 | / | 24 | 15 | / | /
Cc1ccc(NC2=Nc3ccccc3CS2)cc1 | -125 | -178 | / | 26* | -24 | -18 | 48* | 43*
SMILES | Peg3 prom inh | Mdm2-MdmX inh | LGR2 antag | HSP90 inh | CF NFkB inh | KKLEB tox | HSP90 inh confirm | FLuc counter
Cc1cc(Br)ccc1NC(=O)C1CCN(C(=O)c2ccco2)CC1 | -16 | -1 | 4 | 75* | 2 | 1 | -9 | -11
O=C(CC(Nc1ccccc1Cl)C(=O)OCC(=O)c1cccs1)c1ccccc1 (configuration not stated) | -278 | 40 | / | 32* | 3 | 3 | 43* | 38*
O=C(O)c1cccc(N/N=C/c2ccc(OC(F)(F)F)cc2)c1 | 14 | -149 | -9 | 47* | -4 | 4 | 76* | 76*
COc1cc(CNCCN2CCOCC2)ccc1OCc1cccc(Cl)c1 | -3 | 3 | / | -3 | -4 | -5 | / | /
COc1cc(NC(=O)c2n[nH]c(=O)c3ccccc23)cc(OC)c1 | -3 | 8 | -15 | -2 | -26 | 2 | / | /
C[C@@H]1CN([C@@H](C)CO)C(=O)Cc2cc(NC(=O)C3CCCCC3)ccc2O[C@H]1CN(C)C | / | / | 4 | / | / | / | / | /
COc1ccc(CCNC(=O)Cc2cc(OC)c(OC)cc2Br)cc1OC | 14 | 20 | 5 | 34* | 7 | 1 | -3 | -4
O=C(CSc1cn(CCNC(=O)c2ccc3ccccc3c2)c2ccccc12)NCc1ccco1 | -31 | 15 | 16 | 19* | 4 | 6 | 22* | -1
COc1cc(NC(=O)c2c(-c3ccccc3Cl)noc2C)c2ncccc2c1 | 21 | 24 | 13 | / | -2 | -4 | / | /
O=C([C@@H]1[C@@H](CO)[C@@H]2Cn3c(cccc3=O)[C@H]1N2CC1CCCC1)N1CCc2ccccc2C1 | / | / | -12 | / | / | / | / | /
C[C@@H]1CN([C@H](C)CO)C(=O)Cc2cc(NC(=O)Nc3cccc4ccccc34)ccc2O[C@H]1CN(C)S(=O)(=O)c1cn(C)cn1 | / | / | 0 | / | / | / | / | /
O=C(NCCc1ccccc1)c1ccc2nccnc2c1 | 29 | 2 | 68* | 40* | -7 | 0 | 52* | 41*
C[C@H]1CN([C@@H](C)CO)C(=O)c2cc(NC(=O)NC3CCCCC3)ccc2O[C@H]1CN(C)C(=O)NC1CCCCC1 | / | / | 11 | / | / | / | / | /
C[C@H](CO)N1C[C@H](C)[C@@H](CN(C)S(=O)(=O)c2ccc(Cl)cc2)Oc2c(NC(=O)CCCCCC(=O)Nc3ccccc3N)cccc2C1=O | / | / | -13 | / | / | / | / | /
CCN1C(=O)CC(N2CCC(c3nc4ccccc4[nH]3)CC2)C1=O (configuration not stated) | 11 | -24 | -2 | 23* | 4 | -10 | 24* | 5
O=C(C[C@@H]1C[C@@H]2c3cc(NC(=O)C4CCC4)ccc3O[C@@H]2[C@H](CO)O1)NCc1cc(F)ccc1F | / | / | -6 | / | / | / | / | /
COc1ccc(NC(=O)Nc2ccc3c(c2)C(=O)N([C@@H](C)CO)C[C@H](C)[C@@H](CN(C)Cc2ccc(Cl)c(Cl)c2)OCCCC[C@@H](C)O3)cc1 | / | / | -3 | / | / | / | / | /
COc1ccccc1Nc1nnc(SCC2CCCCO2)s1 (configuration not stated) | -102 | -33 | 36 | 32* | 14 | -26 | 38* | 39*
Cc1ccc(C(=O)/C=C2\NCC(C)NC2=O)cc1 (configuration not stated) | 6 | 27 | 54* | 37* | 0 | 2 | 56* | 43*

High-throughput results from PubChem BioAssay.
